The structures appear in SMILES notation. Several values for one entry are separate records, joined by “and”; a condition that tells them apart may be missing. Identical values can stand only once. Results filed as inconclusive are left out. The source holds several records for some structures; these can differ, active in one and inactive in another. Activity calls are given as the source filed them. Unless noted, calls follow the shape of the dose curve; as a rule, active = well fitted curve in the direction sought with a large enough effect in the repeat runs; inconclusive = weak or mixed curves; inactive = no such curve, though single readings can be large; an effect the other way counts as inactive or inconclusive.

Experiment [1] can be described thus: qHTS assay to identify small molecule antagonists of the estrogen related receptor (ERR) signaling pathway from Tox21 library - cell viability counter screen (AID 1224834). Also: nearly all actives have a fitted effect of over 30% in size. Also: potency is read from the fitted curve at half-maximal effect. In outline:
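Multiplexed viability counter screen in ERR cells: 17.5 h compound exposure at 37 C, CellTiter-Fluor added, 30 min at 37 C/5% CO2, fluorescence read.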
For orientation: qHTS replaces the single test concentration by a dilution series.

Experiment [2] concerns the target Luciferin 4-monooxygenase (Photinus pyralis) (UniProt P08659). As to the kind of experiment: qHTS assay to identify small molecule inhibitors of firefly luciferase (AID 1224835). Also: nearly all actives have a fitted effect of over 25% in size. In short, it runs like this:
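Biochemical qHTS: compounds run as interplate titrations against purified firefly enzyme, with D-luciferin and ATP each at its KM concentration. Light output recorded by CCD imaging.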

A short description of experiment [3]: qHTS assay to identify small molecule agonists of the constitutive androstane receptor (CAR) signaling pathway - cell viability counter screen (AID 1224836). Also: nearly all actives have a fitted effect of over 45% in size. In outline: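 Cells were seeded and incubated 4 hrs. Compounds were added across 15 concentrations together with PK11195 at 0.75 uM final. Plates were incubated 23 hrs at 37 C. CellTiter-Fluor was added and fluorescence measured.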

Experiment [4] can be described thus: qHTS assay to identify small molecule antagonists of the constitutive androstane receptor (CAR) signaling pathway - cell viability counter screen (AID 1224837). Also: nearly all actives have a fitted effect of over 45% in size. In short, it runs like this: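 Read-out: CellTiter-Fluor fluorescence after 23 hr at 37 C/5% CO2. Cells: HepG2 double-stable for hCAR and CYP2B6-2.2kb. Compounds tested at 15 concentrations in the presence of CITCO, final concentration 50 nM.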

Experiment [5] addresses Nuclear receptor subfamily 1 group I member 3 (Homo sapiens) (UniProt Q14994). As to the kind of experiment: qHTS assay to identify small molecule antagonists of the constitutive androstane receptor (CAR) signaling pathway (AID 1224838).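 Also: HepG2 cells stably expressing hCAR with CYP2B6 luciferase reporter stimulated by CITCO; nearly all actives have a fitted effect of over 40% in size.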 In short, it runs like this: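 Read-out: ONE-Glo luciferase luminescence after 30 min at room temperature. HepG2-CYP2B6-hCAR double-stable cells, compounds in 15-point titration plus 50 nM CITCO final, 24 h at 37 C/5% CO2.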

For experiment [6] the target is unchanged. In words: qHTS assay to identify small molecule agonists of the constitutive androstane receptor (CAR) signaling pathway (AID 1224839).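 Also: HepG2 cells stably carrying human CAR and a CYP2B6 luciferase reporter; nearly all actives have a fitted effect of over 15% in size.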 In short, it runs like this:
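Cells were plated and incubated 4 hrs, then dosed with compounds at 15 concentrations. PK11195 was added to 0.75 uM final. After 24 hrs at 37 C, luciferase luminescence was measured.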

Experiment [7] addresses Thyrotropin receptor (Homo sapiens) (UniProt P16473). In words: qHTS assay to identify small molecule agonists of the thyroid stimulating hormone receptor (TSHR) signaling pathway (AID 1224843; calls by dose curve; also: nearly all actives have a fitted effect of over 45% in size). In outline:
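HEK293/TSHR, 800 cells/well; cpd 30 min RT; add cAMP-d2 + anti-cAMP-cryptate, 1 h RT; fluorescence read on plate reader. 15-pt titration, n=3.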

The nature of experiment [8]: qHTS assay to identify small molecule agonists of the hypoxia (HIF-1) signaling pathway - cell viability counter screen (AID 1224844; calls by dose curve; also: nearly all actives have a fitted effect of over 50% in size). In outline: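 CellTiter-Glo luminescence read-out, 30 min RT, taken in the same wells as the beta-lactamase HRE reporter assay; HRE-bla ME-180 cells, 0.5% dialyzed FBS, 17 hr compound treatment at 37C, 5% CO2.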
Experiment [9] is described as follows: qHTS assay to identify small molecule agonists of H2AX (AID 1224845; active = well fitted activation curve with a large enough effect in the signal ratio in the repeat runs, not every such curve was filed as active; the % refers to the signal ratio). In outline:
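Wild-type CHO-K1 cells, plated overnight, exposed 3hr at 37C to 15 concentrations (0.76% DMSO final). Lysed, then HTRF anti-pH2AX (S139) cryptate and anti-H2AX-d2 antibodies, 24 hr room temperature; 665/620 nm emission read.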

Experiment [10] can be described thus: qHTS assay to identify small molecule agonists of the hypoxia (HIF-1) signaling pathway (AID 1224846; active = well fitted activation curve with a large enough effect in the signal ratio in the repeat runs, not every such curve was filed as active; the % refers to the signal ratio). In outline:
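Beta-lactamase FRET read-out (CCF4-AM substrate) from ME-180 cells carrying an HRE-driven bla reporter, after 17 hrs compound exposure at 37C/5% CO2. Cells were seeded at 2,000 per well in 0.5% dialyzed FBS medium and preincubated 5 hrs.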

Experiment [11] is described as follows: qHTS assay to identify small molecule agonists of H2AX - cell viability counter screen (AID 1224847; calls by dose curve; also: top concentration of the series differs between compounds; nearly all actives have a fitted effect of over 30% in size). In outline: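 Cytotoxicity counter screen in wild-type CHO-K1 cells: a 3 hr compound treatment at 37C across 15 concentrations, followed by CellTiter-Glo luminescence to gauge viable cells.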
A short description of experiment [12]: qHTS RealTime-Glo MT Cell Viability Assay in HepG2 cells - 24 hour (AID 1224867). Also: nearly all actives have a fitted effect of over 50% in size. In outline:
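HepG2 suspension premixed with RealTime-Glo reagents is plated at 600 cells per well and left 5 h at 37 C/5% CO2. Compounds in DMSO then go in, and bioluminescence reflecting viable cell number is recorded over 40 h.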

The nature of experiment [13]: qHTS RealTime-Glo MT Cell Viability Assay in HEK293 cells - 32 hour (AID 1224868). Also: top concentration of the series differs between compounds; nearly all actives have a fitted effect of over 50% in size. In outline:
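Reads taken at 0, 8, 16, 24, 32 and 40 h from the same wells. HEK293 cells (600/well) carried RealTime-Glo reagents from seeding, with compound added after a 5 h settle at 37 C.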

Experiment [14] in a line: A CellTox Green Cytotoxicity Assay to monitor cytotoxicity in HEK293 cells - 0 hour (AID 1224869). Also: nearly all actives have a fitted effect of over 50% in size. In short, it runs like this:
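Read-out: fluorescence of a cell-impermeant cyanine dye staining DNA of dead cells, proportional to cytotoxicity. HEK293, 600 cells/well with reagent, compound (23 nL DMSO) added after 5 h; reads at 0, 8, 16, 24, 32, 40 h.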

Experiment [15] in a line: qHTS RealTime-Glo MT Cell Viability Assay in HepG2 cells - 40 hour (AID 1224870). Also: nearly all actives have a fitted effect of over 50% in size. In outline:
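HepG2 cells (600/well) mixed with RealTime-Glo MT reagent, settled 5 h at 37 C/5% CO2 before compound addition. Nonlytic NanoLuc luminescence from viable-cell prosubstrate reduction read repeatedly during 40 h treatment at 37 C.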

Experiment [16] is described as follows: qHTS assay to identify small molecule antagonists of the estrogen related receptor (ERR) signaling pathway from Tox21 library (AID 1224848). Also: nearly all actives have a fitted effect of over 50% in size. In short, it runs like this: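 Compounds dissolved in DMSO are pin-transferred onto ERR reporter cells (2,000 per well) that have settled for 6 h at 37 C. Plates then incubate 18 h at 37 C before ONE-Glo luciferase reagent and a luminescence read 30 min later.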

Experiment [17] is described as follows: qHTS assay to identify small molecule agonists of the estrogen related receptor (ERR) signaling pathway from Tox21 library (AID 1224849; calls by dose curve; also: nearly all actives have a fitted effect of over 15% in size). The following applies: ERR reporter cell line, ONE-Glo luciferase, 18 h. In short, it runs like this: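 Luminescence readout (ONE-Glo, 30 min RT) after 18 h compound exposure at 37 C of NTP-supplied ERR reporter cells; cells were plated 6 h before compound addition by pin tool.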

Experiment [18] in a line: qHTS assay to identify small molecule antagonists of the estrogen related receptor signaling pathway with the pleiotropic PPARgamma coactivator (PGC) from Tox21 10K library - cell viability counter screen (AID 1224840; active = well fitted cell-killing curve with a large enough effect in the repeat runs, not every such curve was filed as active; also: nearly all actives have a fitted effect of over 40% in size). In short, it runs like this: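 Fluorescence read-out of CellTiter-Fluor viability reagent, added after cells had been exposed to compound in DMSO for 17.5 h at 37 C; 30 min development at 37 C/5% CO2. Cells: PGC/ERR line, 2,000/well.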

Experiment [19] in a line: qHTS assay to identify small molecule antagonists of the estrogen related receptor signaling pathway with the pleiotropic PPARgamma coactivator (PGC) from Tox21 10K library (AID 1224841; call rule not given here). In outline: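 Luminescence read-out (One-Glo luciferase reagent, 30 min at room temperature) from PGC/ERR cells exposed to DMSO-dissolved test compounds for 18 h at 37 C; cells, 2,000 per well, had been preincubated 6 h before compound transfer.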

Experiment [20] in a line: qHTS assay to identify small molecule agonists of the estrogen related receptor signaling pathway with the pleiotropic PPARgamma coactivator (PGC) from Tox21 10K library (AID 1224842). Also: nearly all actives have a fitted effect of over 15% in size. In short, it runs like this:
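PGC/ERR reporter cell line, 2,000 cells per well, incubated 6 h at 37 C before 23 nL compound in DMSO was added. After 18 h at 37 C, One-Glo luminescence read following 30 min at room temperature.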
% is scaled to controls: 0 for no effect and ±100 for the full control effect.

Thyrotropin receptor (Homo sapiens), sequence (P16473 whole entry, looked up): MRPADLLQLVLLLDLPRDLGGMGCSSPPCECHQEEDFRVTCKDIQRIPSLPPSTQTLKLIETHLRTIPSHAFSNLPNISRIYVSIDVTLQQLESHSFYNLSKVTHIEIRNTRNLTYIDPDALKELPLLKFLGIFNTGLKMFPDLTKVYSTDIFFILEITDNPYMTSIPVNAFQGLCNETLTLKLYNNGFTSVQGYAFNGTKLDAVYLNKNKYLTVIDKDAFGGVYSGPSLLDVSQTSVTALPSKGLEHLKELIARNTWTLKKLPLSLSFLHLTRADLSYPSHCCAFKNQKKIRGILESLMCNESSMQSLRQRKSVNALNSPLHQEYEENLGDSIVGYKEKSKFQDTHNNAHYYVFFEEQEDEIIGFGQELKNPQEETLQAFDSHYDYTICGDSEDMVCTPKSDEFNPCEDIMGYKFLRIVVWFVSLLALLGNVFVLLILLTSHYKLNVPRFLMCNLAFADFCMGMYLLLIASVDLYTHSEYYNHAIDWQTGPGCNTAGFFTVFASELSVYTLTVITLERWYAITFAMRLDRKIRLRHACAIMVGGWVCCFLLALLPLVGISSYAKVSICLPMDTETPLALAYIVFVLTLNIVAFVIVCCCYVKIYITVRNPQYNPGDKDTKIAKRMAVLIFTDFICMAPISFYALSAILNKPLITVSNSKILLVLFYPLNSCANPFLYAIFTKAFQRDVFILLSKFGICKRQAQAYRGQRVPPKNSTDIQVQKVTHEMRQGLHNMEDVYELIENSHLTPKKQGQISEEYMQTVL
Nuclear receptor subfamily 1 group I member 3 (Homo sapiens), sequence (Q14994 whole entry, looked up): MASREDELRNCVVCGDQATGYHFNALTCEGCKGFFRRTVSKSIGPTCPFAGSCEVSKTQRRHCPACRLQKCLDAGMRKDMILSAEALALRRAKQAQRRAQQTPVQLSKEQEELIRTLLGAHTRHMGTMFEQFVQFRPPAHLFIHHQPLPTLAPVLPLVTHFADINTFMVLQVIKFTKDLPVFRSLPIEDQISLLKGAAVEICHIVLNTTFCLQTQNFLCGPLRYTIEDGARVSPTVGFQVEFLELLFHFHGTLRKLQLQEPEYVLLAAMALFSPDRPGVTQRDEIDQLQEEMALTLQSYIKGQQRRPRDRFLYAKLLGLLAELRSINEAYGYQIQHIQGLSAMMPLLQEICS
Luciferin 4-monooxygenase (Photinus pyralis), sequence (P08659 whole entry, looked up): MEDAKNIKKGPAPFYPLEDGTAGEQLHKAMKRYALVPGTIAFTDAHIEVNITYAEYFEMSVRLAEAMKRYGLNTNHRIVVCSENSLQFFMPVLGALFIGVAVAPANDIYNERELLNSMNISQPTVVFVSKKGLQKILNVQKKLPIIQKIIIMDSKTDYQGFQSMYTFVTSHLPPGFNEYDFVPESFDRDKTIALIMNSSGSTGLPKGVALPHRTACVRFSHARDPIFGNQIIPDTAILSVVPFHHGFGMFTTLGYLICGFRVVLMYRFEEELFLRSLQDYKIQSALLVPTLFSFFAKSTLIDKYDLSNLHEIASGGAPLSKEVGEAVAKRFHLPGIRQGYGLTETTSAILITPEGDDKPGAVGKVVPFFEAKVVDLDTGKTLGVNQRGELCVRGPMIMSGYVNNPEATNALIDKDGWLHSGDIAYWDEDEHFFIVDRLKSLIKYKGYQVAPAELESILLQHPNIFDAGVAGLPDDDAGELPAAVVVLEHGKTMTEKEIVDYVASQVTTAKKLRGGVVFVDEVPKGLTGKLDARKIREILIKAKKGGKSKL

Take `CCCOC(=O)NCCCN(C)C`: the Potency result in experiment [1], in [2], in experiment [3], in [4], in experiment [5] and in experiment [6] was “inactive” throughout. Also, the Potency entry in [7], in experiment [8], in experiment [9], in experiment [11], in [12] and in [13] was “inactive” in each case. The Potency result in [14] and in [15] was “inactive” each time. For the same molecule, in experiment [10], the result was inactive.
As to `CC1(C)[C@@H](O[C@H]2O[C@H](C(=O)O)[C@@H](O)[C@H](O)[C@H]2O[C@@H]2O[C@H](C(=O)O)[C@@H](O)[C@H](O)[C@H]2O)CC[C@]2(C)[C@H]3C(=O)C=C4[C@@H]5C[C@@](C)(C(=O)O)CC[C@]5(C)CC[C@@]4(C)[C@]3(C)CC[C@@H]12`, the Potency entry in experiment [1], in [2], in experiment [3], in experiment [4], in [5] and in experiment [7] was “inactive” throughout. Further, the Potency entry in experiment [8], in experiment [9], in experiment [11], in experiment [16], in [12] and in [13] was “inactive” each time. The Potency entry in experiment [14] and in experiment [15] was “inactive” throughout. Besides, the molecule was classed as inactive in [10]. The activity change, positive = activation in experiment [17] (at 42.5 µM (top of the series)) is 2.2% (inactive) and 1.06% (inactive).
As for `CCCCCCCC(=O)O`, the Potency entry in experiment [1], in [2], in [3], in experiment [4], in [5] and in [6] was “inactive” each time. In addition, the Potency result in [18], in experiment [8], in experiment [9], in [11], in experiment [12] and in experiment [13] was “inactive” each time. In addition, the Potency result in experiment [14] and in experiment [15] was “inactive” throughout. In addition, in experiment [10], the molecule was called inactive.
As for `OCc1ccc(Cl)cc1Cl`, the Potency entry in experiment [1], in experiment [2], in experiment [3], in experiment [4], in experiment [5] and in [6] was “inactive” throughout. In addition, the Potency entry in experiment [8], in experiment [9], in experiment [11], in experiment [12], in experiment [13] and in experiment [14] was “inactive” throughout. Moreover, the Potency entry in experiment [15] was “inactive”. Moreover, the molecule was classed as inactive in experiment [10].
As for `CCCN(CCC)C(=O)SCC`, the Potency result in experiment [1], in experiment [2], in [3], in experiment [4], in experiment [5] and in [6] was “inactive” in each case. Further, the Potency entry in experiment [7], in experiment [8], in [9], in experiment [11], in experiment [12] and in [13] was “inactive” each time. The Potency result in [14] and in [15] was “inactive” throughout. Further, the result in experiment [10] was inactive.
Consider `CS(=O)(=O)c1ccc(Cl)cc1`, for which the Potency entry in experiment [1], in [2], in experiment [3], in experiment [4], in [5] and in [6] was “inactive” in each case. The Potency entry in experiment [19], in experiment [20], in experiment [7], in [8], in experiment [9] and in experiment [11] was “inactive” in each case. For the same molecule, the Potency entry in experiment [16], in experiment [12], in experiment [13], in experiment [14] and in experiment [15] was “inactive” throughout. Besides, the result in experiment [10] was inactive. Moreover, the activity change, positive = activation in experiment [17] (at 92.4 µM (top of the series)) is 8.49% (inactive).
Consider `COc1ccc(N)c(OC)c1`, for which, in experiment [1], the Potency result was “inactive and 54.5 µM (active)”. Moreover, the Potency entry in experiment [2], in experiment [3], in [4], in experiment [5], in [6] and in experiment [7] was “inactive” throughout. The Potency entry in experiment [8], in experiment [11], in experiment [12], in [13], in experiment [14] and in experiment [15] was “inactive” in each case. In [10], the molecule was classed as inactive.
Take `O=[N+]([O-])c1ccccc1C(F)(F)F`: the Potency entry in experiment [1], in experiment [2], in experiment [3], in experiment [4], in experiment [5] and in [6] was “inactive” throughout. The Potency entry in experiment [19], in [20], in [7], in experiment [8], in [9] and in experiment [11] was “inactive” each time. Besides, the Potency result in experiment [16], in experiment [12], in experiment [13], in experiment [14] and in experiment [15] was “inactive” in each case. Further, the result in experiment [10] was inactive. In experiment [17] (at 92.4 µM (top of the series)), the activity change, positive = activation was -5.97% (inactive) and 7.68% (inactive).
For the molecule `CCCCCCCCC(=O)O`, the Potency entry in experiment [1], in [2], in [3], in experiment [4], in experiment [5] and in experiment [6] was “inactive” in each case. The Potency entry in [7], in experiment [8], in experiment [9], in experiment [11], in experiment [12] and in experiment [13] was “inactive” in each case. The Potency result in experiment [14] and in [15] was “inactive” in each case. Moreover, in experiment [10], the molecule was classed as inactive.

For the origin of these results see PubChem BioAssay (Tox21).
